# High-throughput results as filed in PubChem.
# Only some compounds are listed: those with a hit (about 4.6% of all), similar ones and a draw of the others.
# D1 potentiator – human D1 dopamine receptor positive modulation | P21728 | HEK293 TREx D1 cells, calcium flux, dopamine EC20 potentiation | potentiation, % at 10 µM | 0.036% of 360,000 active | AID 504651; in the data active = potentiation above about 30%; also: 0% is about no effect
# TRHR enhancer – allosteric enhancers of human TRH receptor; enhancement, % at 2 µM; 0.66% of 360,000 active; P34981; TRHR cells, fluo-8 calcium fluorescence, EC20 TRH enhancement; AID 493056; in the data active = enhancement above about 30%; also: 0% is about no effect
# Target sequence (P34981 whole entry, looked up): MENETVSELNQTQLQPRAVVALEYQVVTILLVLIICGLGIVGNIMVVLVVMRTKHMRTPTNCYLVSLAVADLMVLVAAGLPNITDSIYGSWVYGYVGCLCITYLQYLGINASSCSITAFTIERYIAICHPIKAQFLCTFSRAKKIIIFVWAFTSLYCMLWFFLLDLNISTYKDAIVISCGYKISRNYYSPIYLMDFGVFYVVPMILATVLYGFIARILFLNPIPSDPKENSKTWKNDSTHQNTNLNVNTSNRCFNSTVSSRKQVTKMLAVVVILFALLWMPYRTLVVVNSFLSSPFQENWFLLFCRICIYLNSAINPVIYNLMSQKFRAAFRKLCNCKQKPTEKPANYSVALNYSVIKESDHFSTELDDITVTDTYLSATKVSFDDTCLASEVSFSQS
#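 Enhancer read-out: after compound pinning and an initial kinetic agonist-mode read, an EC20 of TRH (10 nM final) was injected and fluo-8 calcium signal (Ex 480/Em 530) followed at 1 s/cycle for 100 cycles in TRHR-expressing cells.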
# TRHR ag – TRH receptor (human) agonism. 0.18% of 360,000 active. AID 493084. TRHR cells, calcium flux fluo-8, FDSS agonist mode. P34981. activation, % at 2 µM; also: 0% is about no effect
#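 Steps: seed TRHR cells overnight; add fluo-8 no-wash Ca dye, RT 30 min–1.5 h; record 10 s baseline; pin-transfer compounds; monitor fluorescence 1 cycle/s for the agonist window. Calcium increases flag candidate agonists.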
# D1 antag – blocks dopamine activation of the human D1 receptor; P21728; HEK293 TREx D1 cells, calcium flux, dopamine EC80; stronger effect = lower value; activity change, negative = inhibition, % at 10 µM; 3.2% of 360,000 active; AID 504652; in the data active = activity change below about -30%; also: % is scaled to controls: 0 for no effect and ±100 for the full control effect
#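 Tetracycline-induced HEK293 T-REx cells with force-coupled D1 receptor were loaded with a no-wash calcium dye. Compound was added after a 10 s baseline and read kinetically for 180 s; EC80 dopamine was then added and calcium flux followed another 180 s.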
# D1 agonist – human D1 receptor agonism | P21728 | HEK293 T-REx D1 cells, calcium flux, agonist mode | activation, % at 2 µM | 1% of 360,000 active; also: 0% is about no effect
#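 Agonism was scored from calcium flux recorded over 180 s (1 read/s) after pintool compound addition, following a 10-cycle baseline. Cells were inducible force-coupled HEK293 TREx D1, plated overnight at 30 C and loaded with no-wash calcium dye.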
# Starred values were filed as active, the others as inactive; · = no result given. Rule as the data show it, unless noted: active = activation above about 30%; inactive = the rest.
SMILES,D1 potentiator,TRHR enhancer,TRHR ag,D1 antag,D1 agonist
O=C(O)Cn1c2ccccc2c2n[nH]c(=S)nc21,-6,-2,0,-33*,0
c1ccc(-c2cnc(-c3ccccc3)nc2)cc1,7,1,1,1,0
OC[C@H]1O[C@@H](O[C@@H]2[C@@H](CO)O[C@@](O)(CO)[C@H]2O)[C@H](O)[C@@H](O)[C@H]1O,-7,5,2,-36*,-1
Cc1c(C(C)C)c(=O)n(-c2ccc(S(=O)(=O)NC3CC3)cc2)n1C,-1,-6,0,0,6
CCOC(=O)c1ccc(NC(=S)Nc2ccc(C)cc2)cc1,10,-4,0,1,2
O=C(NCc1ccccn1)c1n[nH]c(=O)c2ccccc12,-1,16,0,12,6
Cc1cc(=O)n(C)c2ccc(S(=O)(=O)N3CCOCC3)cc12,-2,3,0,10,-2
Cc1cc2sc3nc(=O)n(-c4ccccc4)c(=O)n3c2cc1C,-2,5,0,5,4
CCC(=O)N1c2ccccc2CC1C(=O)NCCc1ccc(OC)cc1OC (stereo unspecified),0,1,0,9,-1
O=C(C1CCCN(Cc2ccncc2)C1)N1CCc2ccccc2C1 (stereo unspecified),-1,0,0,10,0
CC1=C(C(=O)OCC(Cl)(Cl)Cl)N2C(=O)C(NC(=O)Cc3ccccc3)C2SC1 (stereo unspecified),-10,4,-1,-34*,26
Cc1ccc(C)c(S(=O)(=O)NCc2ccncc2)c1,-11,15,-3,-43*,11
CN(C)S(=O)(=O)c1cc(NC(=O)Cn2ccsc2=N)ccc1Cl,-3,-5,0,-30*,1
O=C(CN1CCN(S(=O)(=O)N2CCOCC2)CC1)Nc1ccc(Cl)c(Cl)c1,-8,-6,1,-49*,14
COc1ccccc1CNC(=O)CCC1N=C2c3ccccc3N=C(SCC(N)=O)N2C1=O (stereo unspecified),-3,7,0,-37*,-1
CCc1ccc(NC(=O)CC2C(=O)N(c3ccc(OC)cc3)C(=O)N2CCOC)cc1 (stereo unspecified),-1,3,1,4,1
Cc1cc(C)c(C)c(S(=O)(=O)Nc2cccc(-n3cnnn3)c2)c1C,-5,6,0,-33*,7
Cc1ccc2nc(/C(C#N)=C/c3cn[nH]c3-c3ccc(F)cc3)[nH]c2c1,-1,-6,0,-45*,1
N#Cc1cc(-c2ccccc2)oc1NC(=O)c1ccco1,-1,4,0,-3,0
O=C(c1cc2cc(Cl)ccc2[nH]1)N1CCCCC1,-6,-5,0,-2,2
CCCCOn1c(C)c(C(C)=O)c2c3no[n+]([O-])c3ccc21,4,4,0,44,4
CC(=O)Oc1ccc(Cn2cnc3cc4ccccc4cc32)cc1,-10,4,1,-42*,11
O=C1CC(Cc2ccccc2)C(=O)N1CCc1ccc2c(c1)OCO2 (stereo unspecified),3,12,0,-8,2
OC1(c2ccc(OC(F)F)cc2)CSC(=Nc2cccnc2)N1C1CC1 (stereo unspecified),-12,0,2,-30*,10
COc1ccc(C(=O)NNC(=S)NC(=O)C(C)(C)C)cc1,-4,-11,79*,-35*,306*
SMILES,D1 potentiator,TRHR enhancer,TRHR ag,D1 antag,D1 agonist
C=C(C)c1cccc(C(C)(C)NC(=O)N2CCN(c3ccc(OC)cc3)CC2)c1,-7,-3,0,-37*,0
O=S(=O)(Cc1cc(Oc2ccccc2)nc(-c2ccccc2)n1)c1ccccc1,-5,2,0,-33*,0
O=C(NNC(=S)NC(=O)c1cccnc1)c1ccc(Cl)cc1,1,0,-1,8,0
Cc1cccc(NC(=O)CCCc2ccccc2)c1,-5,-3,0,-58*,3
CC(C)(C)CNC(=O)c1ccc2c(c1)S(=O)(=O)c1cc(Cl)ccc1C2=O,5,1,-1,-33*,3
Cc1cc(C)cc(N(CC(=O)NC2CCCC2)C(=O)CCC(=O)Nc2nc(C)cs2)c1,-9,23,0,-19,58*
O=CN1CCN(C(=S)NC(=O)c2ccc(Cl)cc2)CC1,2,39*,0,1,0
CC1(c2cccc(Br)c2)NC(=O)N(CC(=O)N2CCN(C(=O)c3ccco3)CC2)C1=O (stereo unspecified),0,-13,0,-4,2
COc1ccc(C(=O)C2CCN(C(=O)c3ccc(F)cc3)CC2)cc1,-4,-4,0,-27,8
COc1ccc(CNC(=O)C2CCN(S(=O)(=O)c3ccc4c(ccn4C)c3)CC2)cc1,-3,0,-1,-35*,4
Cc1cc(CN2CCCCC2C(=O)Nc2ccc(Oc3cccnc3)cc2)oc1C (stereo unspecified),-6,5,0,-33*,3
C/C(=N\NC(=O)CSCc1ccccc1Cl)c1cccc(NC(=O)c2ccccc2)c1,0,-2,0,-6,4
CCOC(=O)N1CCN(C(=O)CSc2ccc(-c3cccc(OC)c3)nn2)CC1,-2,-1,0,9,-1
CC(=O)c1ccc(OCc2cc(C(=O)N3CCCCCCC3)no2)cc1,-5,-1,0,-38*,27
CCCCCc1ccc(OCCCC[n+]2cccc(C)c2)c(CCCCC)c1,-4,-1,0,15,4
Cc1ccc2cc(C#N)c(NCc3ccccc3)nc2c1,-4,8,0,-33*,3
Cc1cc(NC(=O)c2ccccc2)n(C)n1,-8,-5,0,-2,0
Nc1nonc1C(=O)NCCNCc1ccccc1OCc1ccccc1F,-9,-6,0,-28,23
CC(=O)Nc1cccc(C(=O)OC(C)C(=O)NC2CCCc3ccccc32)c1 (stereo unspecified),-5,-2,0,-9,1
O=C(C1CC(Cl)CN1S(=O)(=O)c1ccc(Cl)cc1)N1CCOCC1 (stereo unspecified),-5,-6,1,-36*,-1
Cc1cc(=O)oc(C)c1C(=O)NCCc1ccccc1,-2,19,-1,-32*,3
O=C(NNc1ccnc2cc(Cl)ccc12)C1CCCCC1,-4,2,0,-32*,14
CCN(CC)c1ccc(NC(=O)C2CC(=O)N(Cc3ccccc3)C2)cc1 (stereo unspecified),-1,5,-1,13,2
O=C(NCCC1=CCCCC1)c1cccc2c1C(=O)N(C1CCCCC1)C2,2,-2,0,9,-1
CCCNc1nc(Nc2ccc(C)cc2)nc(N2CCCC2)n1,-23,20,1,-35*,5
